From PubChem BioAssay AID1159580 (chemical genetic matrix, 2015)
Out of some 5,500 compounds screened, about 2,000 (36%) were called active. Another 18% or so got no clear call; they are omitted. No stated cut-off is given here; in the data, active means normalized growth mostly below about 0.91 (no sharp cut-off); inconclusive means no clear call, values can overlap the other calls; inactive means mostly above about 0.92. The list shows a part of the results.

Test: chemical genetic growth profiling, strain panel (AID 1159580);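 further: tested at 20 µM; growth read once vehicle control cultures reached saturation at 30 °C; 1 = growth at the plate median or of vehicle wells; lower values mean less growth of the strain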
Conditions: growth OD

Measured: normalized growth

COP(=O)(OC)OC=C(Cl)Cl
inactive: S. cerevisiae deletion strains, locus YJR075W, strain HOC1, hits give low values 0.962 | S. cerevisiae deletion strains, locus YKL009W, strain mrt4, hits give low values 0.951 | S. cerevisiae deletion strains, locus YKL068W, hits give low values 0.986 | S. cerevisiae deletion strains, locus YKL085W, strain MDH1 (second series), hits give low values 0.981 | S. cerevisiae deletion strains, locus YKL085W, strain MDH1, hits give low values 0.981 | S. cerevisiae deletion strains, locus YKL160W, strain elf1, hits give low values 0.999 | S. cerevisiae deletion strains, locus YKL190W, strain CNB1, hits give low values 0.994 | S. cerevisiae deletion strains, locus YKR001C, strain vps1, hits give low values 0.992 | S. cerevisiae deletion strains, locus YKR026C, strain gcn3, hits give low values 1.01 | S. cerevisiae deletion strains, locus YKR091W, strain srl3, hits give low values 0.997 | S. cerevisiae deletion strains, locus YLL001W, strain dnm1, hits give low values 1.01 | S. cerevisiae deletion strains, locus YLL026W, hits give low values 0.997 | S. cerevisiae deletion strains, locus YLL041C, strain sdh2, hits give low values 1 | S. cerevisiae deletion strains, locus YLR027C, strain aat2, hits give low values 1 | S. cerevisiae deletion strains, locus YLR039C, strain RIC1, hits give low values 0.979 | S. cerevisiae deletion strains, locus YLR058C, strain SHM2, hits give low values 0.983 | S. cerevisiae deletion strains, locus YLR102C, strain apc9, hits give low values 0.977 | S. cerevisiae deletion strains, locus YLR113W, strain HOG1, hits give low values 1.02 | S. cerevisiae deletion strains, locus YLR221C, strain rsa3, hits give low values 0.999 | S. cerevisiae deletion strains, locus YLR258W, strain gsy2, hits give low values 0.999 | S. cerevisiae deletion strains, locus YLR262C, strain YPT6 (second series), hits give low values 1.01 | S. cerevisiae deletion strains, locus YLR262C, strain YPT6, hits give low values 0.97 | S. cerevisiae deletion strains, locus YLR268W, strain sec22, hits give low values 0.996 | S. cerevisiae deletion strains, locus YLR320W, strain mms22, hits give low values 1.01 | S. cerevisiae deletion strains, locus YLR330W, strain CHS5, hits give low values 0.996 | S. cerevisiae deletion strains, locus YLR342W, strain FKS1 (second series), hits give low values 0.971 | S. cerevisiae deletion strains, locus YLR342W, strain FKS1, hits give low values 0.983 | S. cerevisiae deletion strains, locus YLR357W, strain rsc2, hits give low values 1.07 | S. cerevisiae deletion strains, locus YLR370C, strain arc18, hits give low values 0.999 | S. cerevisiae deletion strains, locus YLR371W, strain rom2, hits give low values 0.989 | S. cerevisiae deletion strains, locus YLR384C, strain iki3, hits give low values 0.998 | S. cerevisiae deletion strains, locus YLR418C, strain cdc73, hits give low values 1.01 | S. cerevisiae deletion strains, locus YML016C, strain PPZ1, hits give low values 0.986 | S. cerevisiae deletion strains, locus YML032C, strain rad52, hits give low values 0.978 | S. cerevisiae deletion strains, locus YML120C, strain ndi1, hits give low values 0.981 | S. cerevisiae deletion strains, locus YML124C, strain tub3, hits give low values 0.992 | S. cerevisiae deletion strains, locus YMR058W, strain fet3, hits give low values 0.994 | S. cerevisiae deletion strains, locus YMR078C, strain ctf18, hits give low values 0.992 | S. cerevisiae deletion strains, locus YMR125W, strain sto1, hits give low values 0.982 | S. cerevisiae deletion strains, locus YMR129W, hits give low values 0.992 | S. cerevisiae deletion strains, locus YMR205C, strain PFK2, hits give low values 0.991 | S. cerevisiae deletion strains, locus YMR223W, strain ubp8, hits give low values 0.985 | S. cerevisiae deletion strains, locus YMR231W, strain pep5, hits give low values 1.01 | S. cerevisiae deletion strains, locus YMR263W, strain SAP30, hits give low values 0.976 | S. cerevisiae deletion strains, locus YMR307W, strain GAS1, hits give low values 1.1 | S. cerevisiae deletion strains, locus YNL067W, strain RPL9B, hits give low values 0.963 | S. cerevisiae deletion strains, locus YNL071W, strain lat1, hits give low values 1.01 | S. cerevisiae deletion strains, locus YNL128W, strain TEP1, hits give low values 0.956 | S. cerevisiae deletion strains, locus YNL153C, strain GIM3, hits give low values 0.986 | S. cerevisiae deletion strains, locus YNL183C, strain NPR1, hits give low values 0.998 | S. cerevisiae deletion strains, locus YNL209W, strain ssb2, hits give low values 0.998 | S. cerevisiae deletion strains, locus YNL233W, strain BNI4, hits give low values 0.977 | S. cerevisiae deletion strains, locus YNL248C, strain rpa49, hits give low values 0.994 | S. cerevisiae deletion strains, locus YNL250W, strain rad50, hits give low values 0.988 | S. cerevisiae deletion strains, locus YNL271C, strain bni1, hits give low values 0.98 | S. cerevisiae deletion strains, locus YNL298W, strain CLA4, hits give low values 1 | S. cerevisiae deletion strains, locus YNL307C, strain MCK1, hits give low values 1 | S. cerevisiae deletion strains, locus YNL322C, strain KRE1 (second series), hits give low values 1.02 | S. cerevisiae deletion strains, locus YNL322C, strain KRE1, hits give low values 0.985 | S. cerevisiae deletion strains, locus YNR049C, strain mso1, hits give low values 0.982 | S. cerevisiae deletion strains, locus YNR052C, strain pop2, hits give low values 0.991 | S. cerevisiae deletion strains, locus YOL006C, strain TOP1, hits give low values 1.01 | S. cerevisiae deletion strains, locus YOL012C, strain htz1 1.06 | S. cerevisiae deletion strains, locus YOL147C, strain pex11, hits give low values 1 | S. cerevisiae deletion strains, locus YOR001W, strain rrp6, hits give low values 0.996 | S. cerevisiae deletion strains, locus YOR061W, strain CKA2, hits give low values 0.96 | S. cerevisiae deletion strains, locus YOR069W, strain VPS5, hits give low values 0.98 | S. cerevisiae deletion strains, locus YOR070C, strain gyp1, hits give low values 0.99 | S. cerevisiae deletion strains, locus YOR080W, strain dia2, hits give low values 0.987 | S. cerevisiae deletion strains, locus YOR083W, strain WHI5, hits give low values 0.987 | S. cerevisiae deletion strains, locus YOR106W, strain vam3, hits give low values 0.983 | S. cerevisiae deletion strains, locus YOR136W, strain idh2, hits give low values 0.986 | S. cerevisiae deletion strains, locus YOR144C, strain elg1, hits give low values 0.984 | S. cerevisiae deletion strains, locus YOR184W, strain ser1, hits give low values 0.998 | S. cerevisiae deletion strains, locus YOR231W, strain MKK1, hits give low values 1.05 | S. cerevisiae deletion strains, locus YOR265W, strain rbl2, hits give low values 0.988 | S. cerevisiae deletion strains, locus YOR270C, strain vph1, hits give low values 0.976 | S. cerevisiae deletion strains, locus YOR290C, strain snf2, hits give low values 0.997 | S. cerevisiae deletion strains, locus YOR316C, strain cot1, hits give low values 0.971 | S. cerevisiae deletion strains, locus YPL051W, strain arl3, hits give low values 0.998 | S. cerevisiae deletion strains, locus YPL055C, strain LGE1, hits give low values 0.998 | S. cerevisiae deletion strains, locus YPL078C, strain atp4, hits give low values 0.99 | S. cerevisiae deletion strains, locus YPL106C, strain sse1, hits give low values 0.992 | S. cerevisiae deletion strains, locus YPL240C, strain hsp82, hits give low values 1 | S. cerevisiae deletion strains, locus YPL241C, strain CIN2, hits give low values 0.98 | S. cerevisiae deletion strains, locus YPL256C, strain CLN2, hits give low values 1.05 | S. cerevisiae deletion strains, locus YPR119W, strain clb2, hits give low values 0.997 | S. cerevisiae deletion strains, locus YPR141C, strain kar3, hits give low values 0.972 | S. cerevisiae deletion strains, locus YPR163C, strain tif3, hits give low values 0.995 | S. cerevisiae deletion strains, locus YPR167C, strain met16, hits give low values 0.976 | S. cerevisiae deletion strains, strain wtn01, hits give low values 0.995 | S. cerevisiae strains, strain wild type, hits give low values 0.997
